Assay results as given in PubChem BioAssay AID2130 (The Scripps Research Institute Molecular Screening Center, 2009).
The campaign covered roughly 320,000 compounds. About 1,700 (0.53%) were called active. The sample holds actives, similar compounds and a random draw of the others, so the mix is not that of the screen.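 Rule for the calls: active = inhibition above the campaign mean of all compounds plus 3 SD (cut at about 26% in these data); inactive = the rest.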

biological target: Protein phosphatase methylesterase 1 (Homo sapiens) (UniProt Q9Y570); assay: PME-1 inhibitors via competitive probe labeling, primary screen, biochemical, fluorescence polarization, FP-Rh probe, HTS (AID 2130); settings: recombinant PME-1, FP-Rh probe fluorescence polarization; at 5.9 µM; stronger effect = higher value;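 note: competitive labeling of PME-1 active site by serine hydrolase directed probe; 0% = PME-1 with DMSO and 100% = wells lacking PME-1 enzyme; inhibitors block probe labeling so polarization falls and inhibition rises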
Sequence (Q9Y570 whole entry, looked up): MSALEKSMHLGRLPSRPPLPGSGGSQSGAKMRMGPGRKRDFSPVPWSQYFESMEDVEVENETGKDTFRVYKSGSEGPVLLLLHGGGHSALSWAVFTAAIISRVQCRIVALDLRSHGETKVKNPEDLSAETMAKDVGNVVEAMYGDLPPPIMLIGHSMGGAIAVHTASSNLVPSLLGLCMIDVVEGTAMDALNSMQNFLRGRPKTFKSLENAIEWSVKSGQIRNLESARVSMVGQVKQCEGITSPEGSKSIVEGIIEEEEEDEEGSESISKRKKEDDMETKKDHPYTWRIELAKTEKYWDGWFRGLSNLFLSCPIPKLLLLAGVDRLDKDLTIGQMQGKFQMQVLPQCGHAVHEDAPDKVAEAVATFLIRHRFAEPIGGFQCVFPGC

Compound	inhibition
FC(F)(F)c1nc2ccccc2nc1N/N=C/c1ccc(Cl)cc1	2.4% (inactive)
O=C(O)c1ccccc1N=N/C(=N/Nc1cc(S(=O)(=O)O)ccc1O)c1ccccc1	13.7% (inactive)
CCNC(=S)N(CCN(CC)CC)Cc1cc2cc3c(cc2[nH]c1=O)OCO3	-3.38% (inactive)
COCCN(C(=S)Nc1cccc(Cl)c1C)C(C)c1ccco1 (centres undefined)	-13.2% (inactive)
O=c1nc(N2CCOCC2)nc2n1CCO2	0.45% (inactive)
Cc1cc(C(=O)OCC(=O)Nc2ccc(F)c(F)c2)c(C)o1	-2.42% (inactive)
COC(=O)c1ccc(CN2C(=O)NC(c3ccccc3)(c3ccccc3)C2=O)o1	0.13% (inactive)
FC(F)(F)c1nc(-c2ccccc2)ncc1-c1nnnn1-c1ccccc1	-1.36% (inactive)
COc1ccc(C2Nc3ccccc3C(=O)N2c2ccc(F)cc2)cc1Cn1nnc2ccccc21 (centres undefined)	30.4% (active)
O=C(C(=O)N1CCc2ccccc2C1)c1c[nH]c2ccccc12	-0.44% (inactive)
O=C(CCc1nnc2ccc(NCCCN3CCCC3=O)nn12)NCc1ccccc1Cl	-0.36% (inactive)
O=C(NCCS(=O)(=O)N1CCN(c2ccccc2F)CC1)c1ccc(Br)o1	3.82% (inactive)
Cc1ccc(NS(=O)(=O)c2ccc(N/N=C/c3ccccc3OCC(=O)O)c([N+](=O)[O-])c2)c(C)c1	78.2% (active)
COc1ccccc1N1CCN(/N=C/c2ccc(O)cc2O)CC1	2.94% (inactive)
COc1ccccc1C1C(C(N)=O)=C(C)Nc2nc(CCCO)nn21 (centres undefined)	-0.55% (inactive)
CCOc1[nH]n(-c2ccc(Cl)cc2)c(=O)c1C=Nc1ccc(O)cc1	14.7% (inactive)
Cc1ccccc1CC1(CO)CCCN(Cc2ccc3c(c2)OCCO3)C1 (centres undefined)	3.22% (inactive)
CCCCN(CCCC)CCNC(=O)CN1C(=O)COc2ccc(S(=O)(=O)N3CCOCC3)cc21	-2.01% (inactive)
COc1ccccc1OCCn1c(SCC(N)=O)nc2ccccc21	-4.12% (inactive)
COc1cccc(NC(=O)Nc2nnc(N3CCCCC3C)s2)c1 (centres undefined)	43.8% (active)
CCc1noc(C)c1C(=O)Nc1nc2ccc(OC)cc2s1	2.67% (inactive)
CCOC12CC(C)(C)CC(C)(CC3=C1C(=O)CC(C)(C)C3)C2 (centres undefined)	2.34% (inactive)
CCCCCCC(=O)Nc1nc(C)c(-c2csc(Nc3cc(Cl)ccc3OC)n2)s1	13.6% (inactive)
O=C(Nc1ccnn1C1CCN(Cc2cccc(OCCO)c2)CC1)C1CCCC1	4.32% (inactive)
Cc1ccccc1N1CC(C(=O)Nc2ccc3c(c2)OCO3)CC1=O (centres undefined)	0.7% (inactive)
COc1cnn(-c2ccc([N+](=O)[O-])cc2)c(=O)c1Cl	-4.7% (inactive)
CC(C)c1c(C(=O)N/N=C/c2ccccc2C(=O)O)nnn1-c1nonc1N	3.05% (inactive)
Oc1ccc(N=Cc2c(O)ccc3ccccc23)cc1	52.4% (active)
COc1cccc(NC(=O)NCCN2CCCCC2)c1	0.47% (inactive)
